Assay results as given in PubChem BioAssay (EPA / NIEHS).
Results filed as inconclusive are left out. Activity calls are given as the source filed them. Rule for the calls: active = hit-call score of the fitted dose curve at least 0.9, where 1 is the maximum; inconclusive = response in the unintended direction; inactive = score below 0.9.

molecular target: Androgen receptor (Homo sapiens) (UniProt P10275); test: ATG_AR_TRANS: Attagene TRANS-FACTORIAL HepG2 Assay for human Androgen Receptor (AR) (AID 2282973); details: HepG2 Attagene TRANS-FACTORIAL AR reporter transcription
Outline: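 HepG2 cells transiently transfected with AR-Gal4 chimera and GAL4-UAS reporter units; chemical exposure 24 h. Reporter mRNA quantified by RT-PCR with fluorescent labelling and capillary electrophoresis; gain-of-signal fitted against DMSO.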

Sequence of Androgen receptor (Homo sapiens) (P10275 whole entry, looked up, the tested form may be a part): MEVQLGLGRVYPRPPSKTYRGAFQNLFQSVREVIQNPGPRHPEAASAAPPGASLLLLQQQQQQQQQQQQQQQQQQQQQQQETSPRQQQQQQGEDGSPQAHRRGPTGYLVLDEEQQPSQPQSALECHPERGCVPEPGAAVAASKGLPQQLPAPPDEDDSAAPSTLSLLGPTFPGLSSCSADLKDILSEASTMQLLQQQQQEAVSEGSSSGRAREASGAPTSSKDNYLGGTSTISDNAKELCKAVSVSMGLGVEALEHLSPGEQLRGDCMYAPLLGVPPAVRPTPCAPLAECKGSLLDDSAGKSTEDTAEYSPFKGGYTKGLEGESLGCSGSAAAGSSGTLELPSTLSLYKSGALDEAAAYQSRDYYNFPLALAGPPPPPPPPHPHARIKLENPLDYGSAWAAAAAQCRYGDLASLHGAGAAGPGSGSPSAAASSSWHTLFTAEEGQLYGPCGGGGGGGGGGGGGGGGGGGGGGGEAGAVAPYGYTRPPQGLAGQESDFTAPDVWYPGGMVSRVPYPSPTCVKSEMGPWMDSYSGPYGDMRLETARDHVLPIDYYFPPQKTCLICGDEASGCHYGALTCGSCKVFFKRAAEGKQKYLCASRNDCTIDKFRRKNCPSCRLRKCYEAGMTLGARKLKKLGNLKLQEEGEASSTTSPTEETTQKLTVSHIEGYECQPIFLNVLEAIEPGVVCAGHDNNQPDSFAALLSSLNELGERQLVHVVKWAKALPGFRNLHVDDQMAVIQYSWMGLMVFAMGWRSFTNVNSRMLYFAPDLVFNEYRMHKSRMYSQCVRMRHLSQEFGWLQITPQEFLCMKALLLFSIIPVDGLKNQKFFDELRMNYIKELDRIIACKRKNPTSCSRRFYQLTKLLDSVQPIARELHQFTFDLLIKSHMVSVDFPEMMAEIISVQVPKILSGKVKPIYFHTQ

outcome, inactive:
COc1ccc(O)cc1, O=C(O)C(F)(F)C(F)(F)C(F)(F)F, NCC1CCCC(CN)C1 (stereo not given), O=C(C=Cc1ccccc1)OCC=Cc1ccccc1, NNC(=O)c1cccc(C(=O)NN)c1, CCOC(=O)[C@H](O)[C@@H](O)C(=O)OCC, CCCCCCCCCCC, COC(OC(C)=O)c1ccccc1 (stereo not given), CCCCNc1ccc(NCCCC)c2c1C(=O)c1ccccc1C2=O, CC(C)CCCCCCc1ccc(OCCOCCO)cc1, CCOC(=O)[C@@H](C)Oc1ccc(Oc2nc3ccc(Cl)cc3o2)cc1, Nc1cc(Cl)c(-c2cc(Cl)c(N)cc2Cl)cc1Cl, O=[N+]([O-])c1ccccc1C(F)(F)F, COC(C)(C)CC(C)=O, CC(C)(CO)COC(=O)C(C)(C)CO, CCC(C)(C)c1cc(O)c(C(C)(C)CC)cc1O, CCCc1ccc(OC)cc1, COCCOCCOCCOCCOC, O=CN1CCOCC1, FC(OC(F)(F)C(F)(F)C(F)(F)F)C(F)(F)F (stereo not given), C=CC(C)(CCC=C(C)C)OC(=O)C=Cc1ccccc1 (stereo not given), FC1CC(F)(F)C(F)(F)C1(F)F (stereo not given), CC(CC(C)(C)C)CC(C)(C)CC(C)(C)C (stereo not given), c1ccc(-c2ccccc2-c2ccccc2)cc1, CC(O)COc1ccccc1 (stereo not given), O=C(O)C(F)(F)C(F)(F)OC(F)(F)F, CCCCCCCC1CCCC1=O (stereo not given), CN(C)CCOC(c1ccccc1)c1ccccc1, Nc1c(Cl)cc(Cl)cc1[N+](=O)[O-], C=CC/C=C/C/C=C/C/C=C/C, FC(F)(F)C1(F)C(F)(F)C(F)(F)C(F)(F)C(F)(C(F)(F)F)C1(F)F (stereo not given), CC(C)(C)c1ccc(OC2CCCCC2O)cc1 (stereo not given), O=S(=O)(O)C(F)(F)C(F)(F)C(F)(F)C(F)(F)C(F)(F)C(F)(F)C(F)(F)F, O=C1C=CC(=O)N1c1ccccc1, CCCCC/C=C\CCC=O, OCC1CCC(CO)CC1 (stereo not given), CCCC1CCOC(C)S1 (stereo not given), Nc1cc([N+](=O)[O-])ccc1Cl, Cc1ccc(C)c(OCCCC(C)(C)C(=O)O)c1, O=C[C@@H](O)[C@H](O)[C@H](O)CO
